AmpC inh no det – AmpC beta-lactamase inhibition, detergent-free assay; 71,000 compounds, 1.8% hits; Potency, µM (series often up to 28.7 µM); AmpC nitrocefin hydrolysis, absorbance 480 nm, no detergent; P00811; AID 585
Target sequence (P00811 whole entry, looked up): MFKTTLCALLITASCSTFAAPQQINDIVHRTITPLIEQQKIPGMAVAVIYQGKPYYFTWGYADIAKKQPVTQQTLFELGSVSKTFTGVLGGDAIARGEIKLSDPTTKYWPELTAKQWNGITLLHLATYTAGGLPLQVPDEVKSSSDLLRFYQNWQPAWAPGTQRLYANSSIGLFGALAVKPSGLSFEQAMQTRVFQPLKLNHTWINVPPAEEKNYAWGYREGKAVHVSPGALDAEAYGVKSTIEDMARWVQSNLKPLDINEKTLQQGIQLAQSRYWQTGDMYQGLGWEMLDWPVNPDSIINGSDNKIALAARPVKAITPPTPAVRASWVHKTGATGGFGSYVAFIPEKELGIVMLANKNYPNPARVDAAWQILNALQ
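Enzyme, pH 7.0 phosphate. Compound titrations were pre-incubated with AmpC for 15 min at room temperature before nitrocefin (stock 800 uM) addition; product formation was recorded at 480 nm every 20 s for 4 min.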
Anthrax LT inh – blocks cellular internalization of anthrax lethal toxin; Potency, µM (series often up to 40 µM), actives largely listed as inhibitors; AID 912; 70,000 compounds, 0.67% hits; Cells, anthrax lethal toxin internalization, FRET ratio (460/530); note: nearly all actives have a fitted effect of over 50% in size
AmpC det inh – inhibitors of E. coli AmpC beta-lactamase with detergent; P00811; purified AmpC, nitrocefin hydrolysis with detergent; Potency, µM (highest dose often 28.7 µM); 71,000 compounds, 0.09% hits; active = well fitted curve in the direction sought with a large enough effect; inconclusive = small, poorly fitted or top-dose-only effect
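E. coli AmpC (5.3 nM) in 20 mM phosphate pH 7.0 with 0.01% Triton X-100, preincubated 15 min RT with compound; nitrocefin (2 uL of 800 uM stock) hydrolysis followed by 480 nm absorbance every 20 s over 4 min.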
Prx2 Sm inh – inhibitors of Schistosoma mansoni peroxiredoxin 2; S. mansoni Prx2 activity coupled to TGR/GSH (TGR is thioredoxin glutathione reductase), NADPH fluorescence loss, qHTS; Potency, µM; 65,000 compounds, 0.07% hits
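Coupled assay in which S. mansoni TGR passes NADPH reducing equivalents via glutathione to Prx2, which reduces H2O2. Compounds were preincubated 15 min at room temperature with 25 nM TGR/50 nM Prx2 mix. Kinetic NADPH fluorescence loss (ex 365/em 450 nm) was monitored.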
Each line names hits and unclear results; the compound was inactive in the other large screens; ! = not active in a repeat; [ ] = remark or other dose. Rows were chosen to be rich in hits. Some 2.4% of all compounds tested hit in one or more screens of this group. Unless noted, calls come from the whole dose curve.

N[C@@H](Cc1nn[nH]n1)C(=O)O	none
Cc1cc(N2CCN(C)CC2)nc2ccc(NC(=O)c3ccc(Br)o3)cc12	Anthrax LT inh 12.6µM
COc1ccc(OC)c(-c2cc(C(=O)Nc3c(C)n(C)n(-c4ccccc4)c3=O)no2)c1	Prx2 Sm inh 7.1
S=C1N[C@H](c2ccccc2)N[C@H](c2ccccc2)S1	none
C[C@H](C(=O)c1ccncc1)c1ccccn1	none
Cc1cccc2cc(C#N)c(SCC(=O)N3CC(=O)Nc4ccccc43)nc12	AmpC inh no det 15.8µM[single pt active]
CCOC(=O)N1CCc2c(sc(NC(=O)c3ccc(Cl)s3)c2C(N)=O)C1	Anthrax LT inh 5µM
N#Cc1cccc(-c2nccc(NCc3cccnc3)n2)c1	AmpC inh no det 5µM, AmpC det inh 10µM
c1cncc(CSc2nnc(-c3cccnc3)n2Cc2ccco2)c1	none
COc1ccc(Cl)cc1NC(=O)CSc1ncnc2c1oc1ccccc12	AmpC inh no det 13µM[single pt active], Anthrax LT inh inconclusive
Cc1c(-c2nc(N)nc(C3CC3)c2C)nc(N)nc1C1CC1	none
Cc1cc(C)nc(SCC(=O)c2ccc(O)cc2O)n1	AmpC inh no det 4µM[single pt active]
c1ccc(-c2nc(N3CCCCCC3)c3ccccc3n2)nc1	Anthrax LT inh inconclusive (no result: Prx2 Sm inh)
COc1cc(NC(=O)C2CCC(CNc3c(N4CCCCC4)c(=O)c3=O)CC2)cc(OC)c1 (stereo not drawn)	AmpC inh no det 4µM[single pt active], Anthrax LT inh inconclusive
Cc1nnc(NC(=O)NC(C)N2C(=O)C3C4C=CC(C4)C3C2=O)s1 (stereo not drawn)	none
CC(C)COC(=O)c1nnsc1NC(=O)Nc1ccccc1	AmpC inh no det 16µM[single pt active]
CN(C)CCCN1c2ccccc2Sc2ccccc21	Anthrax LT inh 10µM
Cn1c(C[C@@H](O)c2nc3ccccc3n2C)nc2ccccc21	none
O=C1OCCC1Sc1nnc(-c2ccco2)o1 (stereo not drawn)	Prx2 Sm inh 6.5
CCN(CC)c1ccc(NC(=O)c2ccc(Br)o2)cc1	Anthrax LT inh 12.6µM (no result: Prx2 Sm inh)
Cn1c(C(=O)Nc2ccc3c(c2)OCCO3)cc2c(=O)n(C)c3ccccc3c21	Anthrax LT inh inconclusive
NCCSCCC(=O)O	none
C=C(C#N)C(=O)OCC	none (no result: Prx2 Sm inh)
COc1cccc(NC2SC(=O)N(c3ccccc3)C2=O)c1 (stereo not drawn)	AmpC inh no det 4µM[single pt active]
CCCN1CCN(CCCNC(=O)c2cc3c(=O)n(C)c4ccccc4c3n2C)CC1	AmpC inh no det 4µM[single pt active], Anthrax LT inh 13µM
CC[n+]1cc(-c2ccccc2)nc(N2CCOCC2)n1	AmpC inh no det 16µM[single pt active]
O=C1NC(=O)[C@]2(Cc3ccccc3N3CCN(c4ccccc4)CC32)C(=O)N1Cc1ccccc1 (stereo partly drawn)	AmpC inh no det 10µM[single pt active] (no result: Anthrax LT inh)
O=C(CC(=O)c1cc(Cl)ccc1O)c1ccccc1	Anthrax LT inh 7.94µM (no result: Prx2 Sm inh)
O=C(NCCc1ccccc1)c1ccc(-n2cnnn2)cc1	none
c1ccc2c(N3CCCCC3)nc(N3CCCC3)nc2c1	Anthrax LT inh 10µM
COc1cc(OC)cc(OCC(O)Cn2ccnc2C)c1 (stereo not drawn)	none
O=c1[nH]cnc2scc(-c3cccs3)c12	none (no result: Anthrax LT inh)
CC(=O)N1CCN(c2ccc(NC(=O)c3ccc(C(C)(C)C)cc3)cc2)CC1	Anthrax LT inh 10µM
CCOC(=O)N1CCC(Nc2c(-c3ccc(C)c(C)c3)c(=O)c2=O)CC1	none
O=C(Nc1cccc(-c2nnc(-c3ccccc3)o2)c1)c1ccc(Br)o1	Anthrax LT inh 10µM, Prx2 Sm inh inconclusive
COc1cccc2c1[C@@H]1CN(CCCCn3c(=O)[nH]c4c(sc5ncc(-c6ccccc6)nc54)c3=O)C[C@H]1CO2	Anthrax LT inh 25µM
CN(C)CCOC(=O)c1ccc(N)cc1	none
CC(=O)OCC1OC(C#CC2=CCCCC2)C=CC1OC(C)=O (stereo not drawn)	none (no result: AmpC inh no det, AmpC det inh, Prx2 Sm inh)
CCc1nccn1S(=O)(=O)c1ccc(C)c(C)c1	none
Cc1ccccc1-c1cncnc1NCc1cccs1	none
CCn1ncc(C2=NOC(C(=O)Nc3c(C)nn(Cc4ccc(F)cc4)c3C)C2)c1C (stereo not drawn)	none
CCOC(=O)Cn1c(=O)oc2cc(S(=O)(=O)NCCCc3ccccc3)ccc21	AmpC inh no det 0.316µM[single pt active], Anthrax LT inh inconclusive
COCCn1c(=O)c(-c2ccc(Cl)cc2)nc2cnc(Oc3cccc(Cl)c3)nc21	none
